Consider 40 compounds from the supplement of paper PMC7156485.

Values without a mark were called inactive.
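Note: TDF is a line of transformed human dermal fibroblasts of mesenchymal origin.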

The first assay relates to TDF. Put plainly: H1.0 immunofluorescence intensity relative to DMSO (% of DMSO); higher = stronger H1.0 induction, active = 120 or more. Conditions: concentration: 10 µM; 24 h. An outline of the steps: (§1)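 H1.0 nuclear intensity or cell number is expressed as percent of the plate control, with the median of replicates taken. HCC1569 and TDF cells were treated with compounds at 10 µM for 24 h at 37 °C, in triplicate, then fixed and immunostained for H1.0 with DAPI as a nuclear stain. HCC1569 values were smoothed to correct for positional effects.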
For `CCCCCCCCC1OC1CCCCCCCC(=O)O` (configuration not stated) [Epoxy-oleic acid], the H1.0 immunofluorescence intensity is 96.8. For `O=c1cc(-c2ccccc2)oc2cc(O)ccc12` [7-Hydroxyflavone], the H1.0 immunofluorescence intensity is 96.8. Consider `COC1=C2CC(C)=c3c(C(C)=O)c(OC)c(O)c4c3c2c2c(cc(OC)c3c(OC)cc(O)c4c32)C(=O)C1=O` [Hypocrellin B], for which the H1.0 immunofluorescence intensity is 97.1.

With `O=C(O)c1ccc(O)c2ncccc12` [8-hydroxy-5-quinolinecarboxylic acid], the H1.0 immunofluorescence intensity was 94.9. The same measure, in the same setting: then `O=C1C(=O)c2ccccc2C(O)=C1C1CCC(c2ccc(Cl)cc2)CC1` (configuration not stated) [Atovaquone], with 95. Still for that read-out and setting: the value for `CN(C)CC=C(c1ccc(Br)cc1)c1cccnc1.Cl.Cl` [Zimelidine dihydrochloride] was 107; that for `Cl.O.O=C(O)CN(CCN(CC(=O)O)Cc1ccccc1O)Cc1ccccc1O` was 108.

The test system of another assay is HCC1569. Put plainly: H1.0 immunofluorescence intensity relative to DMSO (% of DMSO); higher = stronger H1.0 induction, active = 140 or more. Conditions: concentration: 10 µM; 24 h. An outline of the steps:
as §1
In the case of `CC1(C)OC2CC3C4CC(F)C5=CC(=O)C=CC5(C)C4(F)C(O)CC3(C)C2(C(=O)CO)O1` (configuration not stated) [Fluocinolone acetonide], the H1.0 immunofluorescence intensity is 124. Consider `COC(=O)c1c(-c2cc(OC)c(OC)c(OC)c2)c2ccc(OCc3ccccn3)cc2c(=O)n1-c1ccc(N)cc1.O=S(=O)(O)O`, for which the H1.0 immunofluorescence intensity is 102.

In the case of `CN(C)C(=O)Nc1cccc(-c2ccc(N(C)C)cc2)c1` [3-(4'-(dimethylamino)-[1,1'-biphenyl]-3-yl)-1,1-dimethylurea], the H1.0 immunofluorescence intensity was 87.2. On the same count and under the same terms, then `CC(=O)OCC(=O)[C@@]1(O)CC[C@H]2[C@@H]3CCC4=CC(=O)C=C[C@]4(C)[C@H]3[C@@H](O)C[C@@]21C`, with 101; and `COc1ccc(S(=O)(=O)N(CCO)c2ccccc2CN(C)CC=Cc2ccc(Cl)cc2)cc1`, with 183 (active); and `Cn1cc(C2=C(c3cn(CCCSC(=N)N)c4ccccc34)C(=O)NC2=O)c2ccccc21`, with 238 (active). Same read-out and setting: the value for `OCC1OC(O)C(Cl)C(O)C1O` [2-Chloro-2-deoxy-D-glucose] was 92; that for `CCCCCCCCCCCCCCCCCCCCCC(=O)O` [Docosanoic acid] was 101. Still for that read-out and setting: the value for `CCOC(=O)CCNc1cc(N2CCc3ccccc3CC2)nc(-c2ccccn2)n1` was 113; that for `Br.Br.N=C(N)SCCc1ccc(CCSC(=N)N)cc1` [1,4-PBIT dihydrobromide] was 105; that for `NC(=O)c1ccc2[nH]ccc2c1` was 94.2. Consider `CC12CCc3occc3C1CCC13CC(=O)C(CCC12)C3` (configuration not stated) [16-Oxocafestol], for which the H1.0 immunofluorescence intensity was 98.5. On to `O=C1NC(=O)C(c2c[nH]c3ccccc23)=C1c1c[nH]c2ccccc12` [Bisindolylmaleimide IV], for which the H1.0 immunofluorescence intensity is 136.

Regarding `Cc1cccc(-c2[nH]c(C(C)(C)C)nc2-c2ccc3c(c2)OCO3)n1.Cl` [TGF-b RI Inhibitor III], the H1.0 immunofluorescence intensity is 122. The same measure, in the same setting: then `COc1ccc(-c2ccc(N)[n+](CCCC(=O)O)n2)cc1.[Br-]`, with 103.

In the case of `COc1ccc(C2CC(=O)c3c(O)cc(O)cc3O2)cc1O` (configuration not stated) [Hesperitine], the H1.0 immunofluorescence intensity is 92.8. In the case of `CC(=O)NC(CSCC=C(C)CCC=C(C)C)C(=O)O` (configuration not stated), the H1.0 immunofluorescence intensity was 103. On the same count and under the same terms, then `Oc1ccc(Cn2cc[nH]c2=S)cc1` [1-(4-Hydroxybenzyl)imidazole-2-thiol], with 96.1. The same measure, in the same setting: the value for `Cc1ccc(C(=CCN2CCCC2)c2ccccn2)cc1.Cl` [Trans-triprolidine.HCl] was 110; that for `Cc1nc2n(c(=O)c1CCN1CCC(c3noc4cc(F)ccc34)CC1)CCCC2` [Risperidone] was 107; that for `Cl.O=C(CNC(=O)c1cccc(C(F)(F)F)c1)N[C@@H]1CCN(Cc2ccc(Cl)cc2)C1` was 134.

With `Cl.NCc1c[nH]c(=S)n1[C@H]1CCc2c(F)cc(F)cc2C1`, the H1.0 immunofluorescence intensity was 111. Same read-out and setting: then `CCC1(O)C(=O)OCc2c1cc1n(c2=O)Cc2cc3c(CN(C)C)c(O)ccc3nc2-1.Cl` (configuration not stated) [Topotecan.HCl], with 96.3; and `CC(CC(c1ccccc1)c1ccccc1)NC(C)(C)C.Cl` (configuration not stated) [N-(tert-butyl)-4,4-diphenyl-2-butanamine hydrochloride], with 101; and `CC(C)(N)c1ccc(-c2nc3ccccc3nc2-c2ccccc2)cc1`, with 103. Take `CCCCCC=CC=C1C(=O)C=CC1CC=CCCCC(=O)O` (configuration not stated) [15d-Prostaglandin J2]: the H1.0 immunofluorescence intensity is 104. On the same count and under the same terms, the value for `N#CC(=C(N)Sc1ccc(N)cc1)c1ccccc1C(F)(F)F` [MEK1/2 Inhibitor] was 110; that for `C1CCC(C(CC2CCCCN2)C2CCCCC2)CC1.O=C(O)C=CC(=O)O` (configuration not stated) was 117; that for `CCn1c(-c2nonc2N)nc2c(C#CC(C)(C)O)ncc(OCC3CCCNC3)c21` (configuration not stated) was 120. The same measure, in the same setting: then `CC(=O)c1ccc(N2CCOCC2)cc1O` [DNA-PK Inhibitor III], with 118; and `COc1ccc(C2(C#N)CCC(C(=O)O)CC2)cc1OC1CCCC1` (configuration not stated), with 90.2. As to `CCCCCC=CCC(O)C=CC=CC=CC(O)CCCC(=O)O` [5(S),12(R)-DIHETE all trans], the H1.0 immunofluorescence intensity is 101. As for `Oc1ccc(C=Cc2cc(O)cc(O)c2)cc1` [Resveratrol], the H1.0 immunofluorescence intensity is 113. For `CCCCCCCCC1OC1CCCCCCCC(=O)O` (configuration not stated) [Epoxy-oleic acid], the H1.0 immunofluorescence intensity is 99.1. On the same count and under the same terms, the value for `O=c1cc(-c2ccccc2)oc2cc(O)ccc12` [7-Hydroxyflavone] was 88.8.

For the compound `COC1=C2CC(C)=c3c(C(C)=O)c(OC)c(O)c4c3c2c2c(cc(OC)c3c(OC)cc(O)c4c32)C(=O)C1=O` [Hypocrellin B], the H1.0 immunofluorescence intensity is 93.7. Still for that read-out and setting: the value for `O=C(O)c1ccc(O)c2ncccc12` [8-hydroxy-5-quinolinecarboxylic acid] was 98; that for `O=C1C(=O)c2ccccc2C(O)=C1C1CCC(c2ccc(Cl)cc2)CC1` (configuration not stated) [Atovaquone] was 108; that for `CN(C)CC=C(c1ccc(Br)cc1)c1cccnc1.Cl.Cl` [Zimelidine dihydrochloride] was 116. Same read-out and setting: the value for `Cl.O.O=C(O)CN(CCN(CC(=O)O)Cc1ccccc1O)Cc1ccccc1O` was 90.1.
